# ATXN viability: cell viability loss in ATXN counter-screen; Potency, µM (series often up to 56.7 µM), most hits filed as cytotoxic; S2 cells (HEK-293 line with an ATXN2-luciferase reporter) viability, CellTiter-Fluor protease fluorescence, 24 h; 400,000 tested, 0.49% active; further: nearly all actives have a fitted effect of over 40% in size
# KB-3-1 cytotox: KB-3-1 parental cell cytotoxicity. AID 1347075. Potency, µM (doses to about 46.1 µM), usual class: cytotoxic. KB-3-1 viability, CellTiter-Glo ATP luminescence, 72 h. 400,000 tested, 1.4% active; further: on the % scale 0 is the no-effect control and ±100 the full control effect; nearly all actives have a fitted effect of over 60% in size
#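 72 h, 37 °C compound treatment of KB-3-1 parental cells; CellTiter-Glo added, 10 min, luminescence read. Data corrected against DMSO-only plates and normalized before curve fitting.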
# HT1080 IDH1KD tx: HT-1080 IDH1 knockdown cell toxicity (counter line) | HT-1080 IDH1 knockdown viability, ATP luminescence, 48 h | Potency, µM (titrated, usually from 46.1 µM), for the others: top-dose activity, negative = toxicity, hits mostly cytotoxic | 360,000 tested, 2% active;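 further: 0% = DMSO wells and -100% = cell-free medium wells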
#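 % activity derives from luminescence (CellTiter-Glo), normalised to DMSO and no-cell wells. HT-1080-IDH1KD cells, 750/well, had 48 h compound exposure at 37 °C.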
# KB-V1 MDR tox: kills drug-selected multidrug resistant KB-V1 cells. Potency, µM (top dose mostly 46.1 µM), usual class: cytotoxic. KB-V1 MDR cells viability, CellTiter-Glo, 72 h. 400,000 tested, 3.4% active. AID 1347076; further: on the % scale 0 is the no-effect control and ±100 the full control effect; nearly all actives have a fitted effect of over 60% in size
#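 Drug-selected KB-V1 cells, grown in DMEM lacking phenol red with 10% FBS, receive compound titrations; after three days at 37 degrees C, surviving cell ATP is quantified by CellTiter-Glo luminescence and responses normalized and curve-fitted.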
# HT1080-NT tox: kills 2HG-producing HT-1080-NT fibrosarcoma cells; HT-1080-NT fibrosarcoma viability, CellTiter-Glo ATP luminescence, 48 h; Potency, µM (highest dose often 46.1 µM), without a hit: top-dose activity, negative = less viability, hits mostly cytotoxic; 360,000 tested, 1.6% active; AID 686970;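 further: NT is the 2HG producing partner of a matched IDH1 knockdown line; 0% = DMSO-treated cells and -100% = media-only wells without cells; nearly all actives have a fitted effect of over 55% in size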
#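 Compounds were tested in concentration-response format on HT-1080-NT cells for 48 hours at 37 degrees C. Cell viability came from CellTiter-Glo luminescence; curves were classified by r2, response magnitude and activity.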
# ATXN2 expr inh: inhibitors of ATXN2 expression | HEK-293 ATXN2-luciferase reporter, luminescence, 24 h | 360,000 tested, 0.72% active | Potency, µM (highest dose often 57 µM), inactives show at the highest dose activity change, negative = inhibition, usual class: inhibitors; further: on the % scale 0 is the no-effect control and ±100 the full control effect; nearly all actives have a fitted effect of over 55% in size
#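 ATXN2-luciferase reporter cells (luciferase flanked by upstream and downstream ATXN2 gene portions) were treated 24 h at 37 °C with compounds at up to 57 uM. SteadyGlo luminescence gave expression; GF-AFC fluorescence gave viability.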
# * marks the source's active call; other numbers are inactive results; i = inactive; ? = inconclusive; nt = no result shown; ! = not confirmed by another sample; [ ] = another dose, or the depositor's remark. A selection: hits, their analogues and other compounds. The true share with any hit is near 6.2%. The call rests on the fitted dose curve; in most records, active means well fitted curve in the direction sought with a large enough effect; inconclusive means small, poorly fitted or top-dose-only effect, or another doubt; inactive means no such curve, though single readings can be large; an effect the other way counts as inactive or inconclusive. Potency means the concentration at half of the fitted maximal effect.
SMILES,ATXN viability,KB-3-1 cytotox,HT1080 IDH1KD tx,KB-V1 MDR tox,HT1080-NT tox,ATXN2 expr inh
CCCc1cc(=O)[nH]c(SCCc2ccccc2)n1,i,?,0%,16µM*,10%,nt
Cc1ccc(S(=O)(=O)N(C)c2ccc(C(=O)N3CCN(Cc4ccc5c(c4)OCO5)CC3)cc2)cc1,i,12µM*,?,1.6µM*,?,?
CC(=O)c1cccc(Nc2cc(C)nc3c(C)cc(C)cc23)c1,?,i,?,16µM*,-18%,?
O=C(CSc1cccc2cccnc12)OCC(=O)c1ccc(Br)cc1,i,i,-6%,?,-13%,2%
CC1(C)CCC2=C(O1)c1ccccc1C(=O)C2=O,nt,?,nt,?,nt,27µM*
c1ccc(C(Nc2cccnc2)c2ccccc2)cc1,i,i,13%,21µM*,13%,6%
Cc1ccc(S(=O)(=O)CCC(=O)Nc2ccc(OC(F)(F)F)cc2)cc1,nt,i,nt,i,nt,nt
CCOC(=O)c1c(Oc2ccc(OC)cc2)nnc(-c2ccccc2)c1-c1ccccc1,i,i,nt,i,nt,-20%
Cc1ccc2nc(CSc3nnc(Nc4ccccc4F)s3)cc(=O)n2c1,i,?,-26%,?,?,-6%
CN(CCC#N)c1ccc(C=C(C#N)c2ccc(Br)cc2)cc1,i,i,?,16µM*,-28%,nt
COc1cc(N2CCCC2)c(OC)cc1/C=C(/C#N)c1cccc(F)c1,i,?,-1%,16µM*,-3%,8%
CCc1noc2nc(C)n(CC(=O)O)c(=O)c12,i,i,nt,i,nt,5%
CCOC(=O)[C@]12Cc3c(cc(OC)c(OC)c3OC)[C@H]1N(Cc1ccccc1)C(=O)c1cc(F)c(F)cc12,?,?,?,?,?,-16%
O=C(NC1CCCCC1)c1n[nH]c2c1CCCCC2,i,?,-28%,i,?,10µM*
Cc1ccc2ccc(C(Nc3ccccn3)c3ccccc3)c(O)c2n1 (centres undefined),i,i,-22%,?,-30%,?
CC1CCCCN1C(=O)CSc1nnc(-c2ccccc2O)o1 (centres undefined),i,13µM*,-20%,?,-10%,77%
CCCNC(=O)CSc1ccc(S(=O)(=O)N(C)C2CCCCC2)cn1,i,i,3%,i,1%,nt
CC(=O)Nc1ccc2nc(-c3ccc(Br)o3)[nH]c2c1,i,?,-6%,i,0%,39%
C/C(=N\NC(=S)NC1CCCCC1)c1ccccc1,i,16µM*,2%,i,8%,36%
COc1ccc2nc(C)cc(SCC(=O)Nc3c(C)cc(C)cc3C)c2c1,i,i,-15%,13µM*,23%,-2%
Cc1cc2c(cc1C)N[C@]1(C[C@H]3CCCC(=O)N4CC[C@@H](C1)[C@@H]34)C(=NC(C)(C)CC(C)(C)C)N2,?,?,-11%,21µM*!,-15%,-16%
CC(C)(C)c1cc[n+](C2=C([O-])c3ccccc3C(=O)/C2=N\S(=O)(=O)c2cccs2)cc1,?,16µM*,13µM*,i,15µM*,11µM*
CCCOC(=O)Nc1nc2ccccc2o1,i,i,-6%,i,-5%,1%
O=C(c1ccco1)N1CCN(C(=O)N2c3ccccc3Sc3ccccc32)CC1,?,0.52µM*,?,0.65µM*,?,-10%
COc1ccc(O)c(C(=O)N2CCC3(CC2)c2ccccc2[C@@H](NC(=O)c2ccccn2)[C@@H]3OC)c1,i,nt,nt,nt,nt,nt
SMILES,ATXN viability,KB-3-1 cytotox,HT1080 IDH1KD tx,KB-V1 MDR tox,HT1080-NT tox,ATXN2 expr inh
Cc1nc(NCc2ccc3c(c2)OCO3)c2oc3ccccc3c2n1,i,i,-17%,i,?,-27%
O=C1CCC2=C1C1(CCCC1)N=C(Nc1nc3ccccc3o1)N2,nt,i,nt,i,nt,nt
CCCc1nc2oc3c(Cl)ncnc3c2c2c1CCCC2,?,?,18%,i,11%,?
COc1ccc(/C=C/C(=O)OCC(=O)c2ccccc2F)cc1,i,i,16%,i,14%,25%
COc1ccc(NC(=O)c2cnc(SC)nc2)cc1,i,16µM*,?,?,?,nt
CN(CC(=O)Nc1ccc(Cl)cc1)C(=O)c1ccc(S(=O)(=O)Nc2ccccc2)cc1,i,i,16µM*,i,13µM*,?
CCn1cc(C(=O)NCC(C)C)c(=O)c2cc(F)c(N3CCN(C(=O)c4ccco4)CC3)cc21,i,i,0%,16µM*,-15%,5%
O=C(/C=C/c1ccc(N2CCCCC2)c([N+](=O)[O-])c1)c1ccc(O)cc1,?,?,18µM*,?,18µM*,10%
CC1(C)C(=O)Nc2ccccc2N1C(=O)COC(=O)c1cccc(O)c1,i,i,6%,i,3%,-3%
COc1cccc(CN2CCc3nnc(CCc4ccccc4)n3CC2)c1OC,i,nt,nt,nt,nt,nt
COc1cccc(-c2cnc3c(NC=O)cc(-c4ccncc4)cn23)c1,i,i,-19%,?,-19%,-1%
O=C(CN1CCN(C/C=C/c2ccccc2)CC1)Nc1cc([N+](=O)[O-])ccc1Cl,i,?,-2%,23µM*,-9%,-14%
CCOc1cc(CNCc2ccccc2)ccc1OCc1ccc(Cl)cc1,?,?,?,i,15µM*,?
COc1cc2c(c(OC)c1)C(c1ccncc1)CC(=O)N2 (centres undefined),i,i,3%,?,9%,3%
CCOC(=O)C[C@@H]1OC[C@H](C)N1S(=O)(=O)c1ccc(C)cc1,nt,i,10%,?,11%,nt
CN(C)c1ccc(/C=C/c2ccc3cc(F)ccc3n2)cc1,nt,i,nt,i,nt,nt
C=CCN(CC=C)S(=O)(=O)c1ccc(NC(=S)NC(=O)Cc2ccc(OC)cc2)cc1,i,i,?,21µM*,-10%,-2%
CC(N)c1csc(NC(=O)c2cc(C(C)(C)C)nn2Cc2ccccc2)n1 (centres undefined),i,?,?,?,18µM*,?
O=C(/C(=C\c1ccccc1)c1nc2ccccc2[nH]1)c1ccc(Cl)cc1,nt,?,3.3µM*,?,3.7µM*,?
